The source made the active and inactive calls.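 Rule for the calls: active = compounds whose GFP signal falls below 65% of the DMSO control level; inconclusive = fewer than 70 yeast cells counted in the well; inactive = the rest.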
experiment: TOR branch reporter RPL19A-GFP response – cell-based, S. cerevisiae, third cherry pick, flow cytometry, confirmation (AID 504336);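 note: median GFP fluorescence of all gated yeast cells by flow cytometry; ratio of well median fluorescence to plate mean of DMSO wells with DMSO = 100%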; conditions: S. cerevisiae RPL19A-GFP strain, 3 h, at 10 µM, stronger effect = lower value

SMILES | GFP response relative to DMSO
CN(C)C(=O)Oc1ccnc2cc(Cl)ccc12 | 102% (inactive)
C/C(O)=C(\C#N)C(=O)Nc1cc(Br)ccc1Br | 97.5% (inactive)
CCN1CCN(c2ncnc3ccc(Br)cc23)CC1 | 100% (inactive)
CN(C)C(=O)Oc1ccc(Cl)c2cccnc12 | 101% (inactive)
Cc1ccc2c(c1N)C(=O)c1ccccc1C2=O | 101% (inactive)
CN1CCN(c2ncnc3ccc(Br)cc23)CC1 | 99.3% (inactive)

Source: PubChem BioAssay AID504336 (NMMLSC, 2011)
